# Most compounds without a hit are left out; they make up all but 21% or so of the library.
# Shiga inhibitor: inhibitors of Shiga toxin in Vero cells. AID 2315. 9.2% of 290,000 active. inhibition, % at 38.7 µM. Vero cells, Shiga toxin protein synthesis inhibition reporter; in the data active means inhibition mostly above about 28%, no sharp cut-off; inactive means mostly below about 43%; further: 0% is about no effect
# NS1 function inh: inhibitors of influenza NS1 protein function | Potency, µM (top dose mostly 46.1 µM), inactives show at the top dose activity, positive = more growth | 0.4% of 270,000 active | AID 2326; calls by dose curve; further: potency means the concentration at half of the fitted maximal effect; actives are rising curves; nearly all actives have a fitted effect of over 50% in size
#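 S. cerevisiae expressing influenza A NS1, grown in glucose, washed, then diluted 1:100 into pH 6.0 -URA galactose medium with 23 nl compound. Growth recovery read as OD600; NS1-free strain serves as control.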
# Sm TGR inh: S. mansoni TGR enzyme inhibition. AID 485364. 3% of 360,000 active. purified TGR, DTNB reduction, TNB absorbance 405 nm. Potency, µM (doses to about 114 µM), without a hit: at the top dose activity change, negative = inhibition, hits mostly inhibitors. Q962Y6; further: potency means the concentration at half of the fitted maximal effect; on the % scale 0 is the no-effect control and ±100 the full control effect; nearly all actives have a fitted effect of over 60% in size
#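 First, TGR (20 nM dispensed) and NADPH were mixed with compound. Second, a 15 min room-temperature incubation followed. Third, further NADPH and then DTNB were added to start the reaction. Finally, TNB absorbance was monitored kinetically.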
# Pf growth 48h: inhibits P. falciparum growth in the first generation, 48 h | 5.9% of 310,000 active | Potency, µM (doses to about 28.7 µM), for the others: at the top dose activity change, negative = inhibition, usual class: inhibitors | P. falciparum luciferase growth in erythrocytes, 48 h | AID 504832; further: potency means the concentration at half of the fitted maximal effect; on the % scale 0 is the no-effect control and ±100 the full control effect
#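 A one-generation exposure of luciferase-tagged malaria parasites in RPMI 1640/Albumax erythrocyte culture, 37 C and 5% CO2. Inhibition is inferred from decreased luminescence after adding detection reagent.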
# CHX counter: affects cycloheximide protein synthesis inhibition readout, counter-screen. cell reporter, cycloheximide protein synthesis inhibition counterscreen. max response, %. 12% of 300,000 active. AID 2314; in the data active means max response mostly above about 13%, no sharp cut-off; inactive means mostly below about 14%; further: read at 38.3 µM for the half of the compounds with a filed dose; 0% is about no effect
# Pf growth 96h: P. falciparum growth inhibition at 96 hour, primary screen for plastid delayed-death inhibitors | 6.9% of 320,000 active | Potency, µM (doses to about 28.7 µM), inactives show at the highest dose activity change, negative = inhibition, hits mostly inhibitors | P. falciparum luciferase reporter growth, 96 h; further: potency means the concentration at half of the fitted maximal effect; on the % scale 0 is the no-effect control and ±100 the full control effect
#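 Plates of compound plus infected erythrocytes (2% hematocrit, 0.05% parasitemia final) incubate 96 hours, 37 C, 5% CO2. Detection reagent added; reduced luminescence from the parasites' luciferase reporter flags inhibition.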
# Active calls of the source: *; i = inactive; ? = inconclusive; nt = no result shown; [ ] = remark or other dose. Unless noted, the call rests on the fitted dose curve; in most records, active means well fitted curve in the direction sought with a large enough effect; inconclusive means small, poorly fitted or top-dose-only effect, or another doubt; inactive means no such curve, though single readings can be large; an effect the other way counts as inactive or inconclusive.
SMILES,Shiga inhibitor,NS1 function inh,Sm TGR inh,Pf growth 48h,CHX counter,Pf growth 96h
CCOC(=O)CN1CC23C=CC(O2)C(C(=O)NCc2ccc(C)cc2)C3C1=O (centres undefined),20.1,2.2%,8.7%,nt,-0.9,10.4µM*
Cc1ccc(-c2csc(-c3cc4c([nH]c3=O)CC(c3ccccc3)CC4=O)n2)cc1 (centres undefined),nt,nt,1.2%,nt,nt,nt
CC(Sc1nc2ccccc2s1)C(=O)N(C)Cc1ccccc1 (centres undefined),22.6,-27.4%,-3.9%,6.9%,7.4,?
Cc1cccnc1NC(=S)Nc1ccc(F)cc1F,76.8*,-4.0%,?,72.6%,35.2*,?
Cc1nnc(SCC(=O)N(C)C2CCCCC2)s1,34.2,5.4%,0.0%,45.5%,11.1*,-2.6%
COc1ccc(-c2nc3ccccc3c(=O)[nH]2)cc1,55.7*,-17.2%,-25.5%,203.6%,43.3*,145.5%
COc1ccc(NC(=O)c2ccc3snnc3c2)cc1,63.8*,-4.1%,-15.2%,190.1%,46.5*,8.2%
COc1ccccc1CNC(=O)CN1C(=O)c2cccnc2Oc2ccccc21,nt,nt,-7.9%,nt,nt,nt
COc1ccc(-c2cc3ccc(OCC(C)=O)cc3oc2=O)cc1OC,27.4*,1.3%,2.9%,114.1%,24.8*,75.2%
Cc1noc(C)c1C(=O)Nc1nc2ccc(Cl)cc2s1,89.2*,-22.2%,-6.7%,50.1%,41.9*,49.0%
C/C(=C1/SC(N2CCOCC2)=NC1=O)c1ccc(Br)cc1,-1.6,4.6%,1.1%[11.4 µM],nt,-1.0,4.9%
CCCCOc1ccc(-n2nc(C)cc2C)nn1,54.8*,-50.7%,-23.6%,49.7%,28.6*,?
CC(O)CNc1nc2c(c(=O)n(Cc3ccccc3)c(=O)n2C)n1C (centres undefined),-0.3,2.4%,-1.5%,nt,-2.3,-20.5%
CC(=O)N1CCN(c2csc3ccc(Br)cc3c2=O)CC1,nt,nt,-13.9%,nt,nt,nt
CC1CCCN(Cc2nc(Cc3ccccc3Cl)no2)C1 (centres undefined),37.7*,2.6%,-16.9%,32.0%,22.9*,?
Cc1cccc(-c2nc(C)c(CCNC(=O)C(=O)Nc3ccccc3C#N)s2)c1,nt,nt,-2.1%,nt,nt,nt
CCC/C(=N\NC(=O)c1ccco1)c1ccc(Cl)s1,19.4,-11.6%,2.6%,-27.8%,21.7*,13.1µM*
COc1ccccc1OCCn1c(CO)nc2ccccc21,-3.7,-0.7%,-18.3%,9.2%,7.1,22.5%
CC(Sc1nnc(-c2ccncc2)n1-c1ccc(F)cc1)C(=O)NC1CC1 (centres undefined),nt,nt,-16.5%,?,nt,0.4%
Cc1cnc(NC(=O)CSc2ccc(Cl)cc2)s1,1.7,-8.8%,-1.3%,-15.2%,-2.7,31.2%
CCn1nc(C)c(CN2CCN(Cc3cccc(OC)c3)C(CCO)C2)c1C (centres undefined),-11.3,4.2%,0.0%,-2.5%,4.2,11.7µM*
O=C(Cc1ccc(Cl)c(Cl)c1)NC1CCCCCC1,78.7*,-2.3%,-1.4%,-15.8%,11.9*,?
O=S(=O)(Cc1ccc(Cl)cc1)N1CCN(Cc2ccccc2)CC1,5.0,0.0%,-14.1%,38.9%,-3.7,?
COc1ccc(N2CCN(C(=O)CNC(=O)Cn3cnc4sc(C)c(C)c4c3=O)CC2)cc1,-3.6,-1.7%,-14.6%,8.0%,-1.7,7.4%
COC(=O)Cc1ccc(NC(=O)c2ccccc2Br)cc1,50.2,-0.9%,1.8%,4.9%,15.1*,16.9%
SMILES,Shiga inhibitor,NS1 function inh,Sm TGR inh,Pf growth 48h,CHX counter,Pf growth 96h
Cc1cc(C(=O)Nc2ccc(S(=O)(=O)N3CCCC3)cc2)cs1,21.6,-24.9%,-1.1%,?,7.0,nt
CC(C(=O)NCc1cccs1)N1CCN(S(=O)(=O)c2ccc3c(c2)OCCCO3)CC1 (centres undefined),nt,nt,-7.6%,?,nt,?
Fc1ccc(COc2ccc(Br)cc2CNCc2ccncc2)cc1,-10.3,-31.3%,0.0%,8.28µM*,1.3,?
Cc1c(/C=C(\C#N)c2nn(-c3ccccc3)c(N)c2C#N)c2ccccc2n1Cc1ccc(F)cc1,-5.0,-0.7%,0.5%,nt,4.4,1.5%
CCCSc1ncc(Cl)c(C(=O)Nc2c(C(=O)c3ccc(F)cc3)oc3ccccc23)n1,nt,nt,3.6%,nt,nt,nt
NC(=O)C1CCN(c2nc(-c3cccc([N+](=O)[O-])c3)cs2)CC1,nt,nt,nt,?,nt,-19.2%
COc1ccccc1Nc1ccc([N+](=O)[O-])cn1,15.5,-3.7%,7.8%,105.2%,20.8*,41.8%
Cn1ccnc1SCC(=O)c1c[nH]c2ccccc12,78.0*,1.6%,7.0%,i,43.7*,411.2%
COc1ccc(/C=N/NC(=O)c2cc(-c3cccn3C)n[nH]2)cc1OC,-12.3,23.6%,0.0%,13.1µM*,-3.0,1.85µM*
CC(C)(C)c1ccc(C(=O)Nc2cccc(C(=O)N3CCOCC3)c2)cc1,57.5*,-8.6%,0.5%,75.2%,44.5*,-37.6%
COc1ccccc1N1CCN(CCCC(=O)c2ccc(F)cc2)CC1,31.0,-6.9%,-1.3%,1.1%,-3.2,nt
CCCCCCCCC[n+]1cccc2c3ccccc3ccc21,-15.2,-279.6%,2.0%,0.165µM*,-2.5,35.3%
CC1(CCc2ccccc2)NC(=S)N(c2ccc(Cl)cc2)N1 (centres undefined),59.2*,-10.1%,0.0%,83.1%,36.2*,48.6%
CN1/C(=C\C(=O)CSc2nnc(N)s2)C(C)(C)c2ccccc21,10.6,7.5%,-2.4%,4.3%,0.9,0.0%
Cc1cccc(/N=C/c2c(C)[nH]n(-c3ccccc3)c2=O)n1,-2.1,1.1%,3.7%,5.4%,-1.4,3.6%
Cc1cc(Cl)c(S(=O)(=O)Nc2cccc(O)c2)cc1OCC(N)=O,7.9,14.2%,3.9%,1.6%,3.5,30.5%
COc1ccc(Nc2nc3ccccc3n3cnnc23)cc1Cl,34.0,-4.4%,-0.8%,nt,34.7*,?
O=C(Cn1[nH]c(=O)c2ccccc2c1=O)NC1CCCCCC1,19.1,4.3%,11.7%,69.9%,16.7,nt
COc1ccccc1N1CCN(C(=O)c2ccc3[nH]c4c(c3c2)CCCC4)CC1,-4.9,-10.1%,1.8%,0.0%,3.6,11.7µM*
Cc1c(C)n(Cc2ccc(Cl)cc2)c2ccc(C(=O)NCCN3CCOCC3)cc12,-8.2,14.5%,-2.2%,-21.0%,-3.4,-0.1%

# Screening results: PubChem BioAssay, National Center for Advancing Translational Sciences (NCATS)
